Measurements published in PubChem BioAssay.

Assay: basal HepG2 mitochondrial membrane potential changes, profiling panel, cell-based, JC-1 fluorescence, 24 h, 100 nL compound (AID 1167); also: test concentration not given here
Conditions: higher = more signal

SMILES | z-score
COCCOC(=O)N1C(=O)[C@@]2(c3cc(C#CCC(C(=O)OC)C(=O)OC)ccc31)[C@H](c1ccc(O)cc1)N1[C@H](c3ccccc3)[C@H](c3ccccc3)OC(=O)[C@H]1[C@@H]2C(=O)N1CCc2cc(OC)c(OC)cc2C1 | 0.763
C[C@]1(C(=O)O)c2ccccc2C(=O)N(Cc2cc(C(F)(F)F)cc(C(F)(F)F)c2)[C@H]1c1ccc(CO)cc1 | -0.244
O=C(N1CCOCC1)[C@]1(CCS(=O)(=O)c2ccccc2)N=C(c2ccc(OCCCO)cc2)O[C@@H]1c1ccccc1 | 1.43
CC1(C)OB(/C=C\CC(OC(=O)c2ccncc2)c2ccccc2)OC1(C)C (stereo not given) | -1.27
COC(=O)[C@]1(Cc2ccccc2CN=[N+]=[N-])N=C(c2ccc(OCCCO)cc2)O[C@@H]1c1ccccc1N=[N+]=[N-] | 1.52
CC(C)(C)OC(=O)CC[C@@]1(C(=O)N2CCOCC2)N=C(c2ccc(OCCCO)cc2)O[C@@H]1c1ccccc1CN=[N+]=[N-] | 0.259
COC(=O)[C@@]1(Cc2ccccc2)[C@H]2c3cc(C(=O)N(C)C)n(Cc4ccc(Cl)c(C(F)(F)F)c4)c3C[C@H]2CN1C(=O)c1ccccc1 | 2.34
CN1C(=O)C2C(C1=O)C1C=C(CCCO)C2C(C2CC2)N1C (stereo not given) | 1.18
CO[C@H]1O[C@H](CO)[C@@H](OC(=O)CCc2ccccc2)[C@@H]2OC(=O)[C@@H](Cc3ccc4ccccc4c3)C/C=C/C[C@H](Cc3ccc4ccccc4c3)C(=O)O[C@@H]12 | 0.111
C=C(C(=O)CC[C@@H](OC(=O)c1ccccc1-c1ccccc1C(=O)O)c1ccc(OCCO)cc1)C(C)C | -0.556
[N-]=[N+]=NCc1ccccc1[C@H]1OC(c2ccc(OCCCO)cc2)=N[C@@]1(Cc1ccccc1N=[N+]=[N-])C(=O)O | -2.04
C=CCN1C(=O)[C@]2(O[C@H](CCO)[C@@H]([Si](C)(C)c3ccc(OC)cc3)[C@@H]2C)c2cc(N3C(=O)c4ccccc4Oc4ccccc43)ccc21 | -2.08
CCOC(=O)C[C@H]1[C@H](OC(=O)c2ccc(-c3ccccc3)cc2)[C@@H](NC(=O)C2CCCCC2)c2cc(OCCCO)ccc2N1C(=O)Cc1ccc(OC)cc1 | 0.801
C=CCNC(=O)[C@@H]1[C@H]2C(=O)O[C@H](c3ccccc3)[C@H](c3ccccc3)N2[C@H](c2ccc(OCCO)cc2)[C@@]12C(=O)Nc1ccc(C#CCNC(N)=O)cc12 | -0.921
CC(C)Cc1ccc(CN2CC[C@@H](NC(=O)c3ccccc3)C2)cc1 | -0.251
CC(=O)NCCCC[C@@H]1NC(=O)[C@H]2C[C@@H](C(=O)NCCCCCN)[C@@H](c3ccc(O)cc3)N2C1=O | -0.659
CCCNC(=O)[C@@]1(Sc2ccc(C)cc2)CC(=O)N(Cc2cc(C(F)(F)F)cc(C(F)(F)F)c2)[C@@H]1c1ccc(CO)cc1 | -0.537
Cc1ccc(S[C@]2(C(=O)NCc3ccccc3)CC(=O)N(Cc3ccccc3C(F)(F)F)[C@@H]2c2ccc(CO)cc2I)cc1 | -0.741

SMILES | z-score
CCc1cccc(NC(=O)O[C@H]2[C@H](OC(=O)Nc3ccccc3-c3ccccc3)[C@H](OC(=O)Nc3ccccc3-c3ccccc3)[C@@H](OC)O[C@@H]2CO)c1 | -0.812
Cc1ccc(S[C@]2(C(=O)NCC(C)C)CC(=O)N(C(C)C)[C@@H]2c2ccc(CO)cc2I)cc1 | 0.978
COC(=O)C(CC#Cc1ccc2c(c1)[C@]1(C(=O)N2)[C@H](C(=O)N2CCCCCCC2)[C@H]2C(=O)O[C@H](c3ccccc3)[C@H](c3ccccc3)N2[C@@H]1c1ccc(OCCO)cc1)C(=O)OC | -0.738
O=C1NC(=O)C2C1C=CC(C(O)C1CCCCC1)N2Nc1ccccn1 (stereo not given) | -1.45
CN1C(=O)C2C=CC(C(O)c3ccc(I)cc3)N(N(c3ccccc3)c3ccccc3)C2C1=O (stereo not given) | -0.994
COC(=O)[C@]1(Cc2ccccc2N=[N+]=[N-])N=C(c2ccc(OCCCO)cc2)O[C@@H]1c1ccccc1CN=[N+]=[N-] | -1.76
COC(=O)[C@@]1(Cc2ccc(F)cc2)[C@H]2c3cc(C(=O)N(C)C)n(Cc4ccc(C(F)(F)F)nc4)c3C[C@H]2CN1C(=O)c1ccccc1 | 1.79
C=C(CCCC)/C(=C/C[C@@H](OC(C)=O)c1ccc(OCCO)cc1)c1cc(C(=O)OC)ccc1OC | 0.621
COc1ccc([Si](C)(C)[C@@H]2[C@@H](CC(=O)N3Cc4ccccc4C[C@H]3CO)O[C@]3(C(=O)N(Cc4ccc(I)cc4)c4ccccc43)[C@H]2C)cc1 | 0.81
C=CCNC(=O)[C@@H]1[C@H]2C(=O)O[C@H](c3ccccc3)[C@H](c3ccccc3)N2[C@H](c2ccc(O)cc2)[C@@]12C(=O)Nc1ccc(C#CC3=CCCCC3)cc12 | -1.42
COCCOC(=O)N1C(=O)[C@@]2(c3cc(C#CCCO)ccc31)[C@H](C(=O)N1CCN(c3ncccn3)CC1)[C@H]1C(=O)O[C@H](c3ccccc3)[C@H](c3ccccc3)N1[C@@H]2c1ccc(OCCO)cc1 | -1.02
O=C1N(Cc2ccccc2)Cc2ccccc2C[C@@]12COC(c1ccc(OCCCO)cc1)=N2 | -0.641
[N-]=[N+]=NCc1ccccc1[C@H]1OC(c2ccc(OCCCO)cc2)=N[C@@]1(Cc1ccccc1N=[N+]=[N-])C(=O)N1CCOCC1 | -1.26
CO[C@H]1O[C@H](CO)[C@@H](OC(=O)Nc2cccc(F)c2)[C@H](OC(=O)Nc2ccc3c(c2)OCO3)[C@@H]1OC(=O)Nc1ccc2c(c1)OCO2 | -0.96
[N-]=[N+]=Nc1ccccc1C[C@@]1(C(=O)NCc2ccccc2)N=C(c2ccc(OCCCO)cc2)O[C@@H]1c1ccccc1 | 1.45
C=C[C@H](C)[C@@H](OC(=O)Nc1ccc(SC)cc1)c1ccc(OCCO)cc1 | -3.37
COc1ccc(C#Cc2ccc3c(c2)[C@]2(C(=O)N3)[C@H](c3ccccc3OCCO)N3[C@H](c4ccccc4)[C@H](c4ccccc4)OC(=O)[C@H]3[C@@H]2C(=O)NC[C@H](O)c2ccccc2)cc1 | -1.21
